Results on 37 compounds are retold here after PubChem BioAssay (Tox21).

Values joined by “and” are separate entries in the source; they are usually repeats but may differ in a detail not shown here. Identical values can stand only once. Inconclusive results are not listed. A call without a number means that no potency is given here. Where a structure was tested more than once in an assay, its records may differ in their call. Active and inactive are the calls of the source. The call rests on the fitted dose curve; in most records, active means well fitted curve in the direction sought with a large enough effect in the repeat runs; inconclusive means weak or mixed curves; inactive means no such curve, though single readings can be large; an effect the other way counts as inactive or inconclusive.
Potency means the concentration at half of the fitted maximal effect.

A short description of one experiment: A CellTox Green Cytotoxicity Assay to monitor cytotoxicity in HepG2 cells - 40 hour (AID 1224879). Further: nearly all actives have a fitted effect of over 40% in size. The note with it: CellTox Green fluorescence; series mostly up to 76.8 µM; cytotoxicity increase: at the top concentration. Summed up:
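Continuous culture of HepG2 cells with a membrane-impermeant DNA dye; rising fluorescence marks dead cells. Compound exposure lasted up to 40 h at 37 C, with reads every 8 h from 0 h.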
In the case of `N=C(N)c1ccc(OCCCCCOc2ccc(C(=N)N)cc2)cc1`, the Potency was 48.8 µM (active) and inactive.

In the case of `Nc1ccc(S(=O)(=O)Nc2nccs2)cc1`, the Potency result was “inactive and 38.9 µM (active)”.

Consider `Cc1ccc(S(=O)(=O)NC(=O)NN2CCCCCC2)cc1`, for which the Potency entry is “inactive”.

For the compound `CCCNC(=O)NS(=O)(=O)c1ccc(Cl)cc1`, the Potency result was “inactive”.

As for `O=C(O)c1cc(N=Nc2ccc(S(=O)(=O)Nc3ccccn3)cc2)ccc1O`, the Potency entry was “inactive”.

For `OCCc1ccccc1`, the Potency result was “inactive”.

Consider `O=C1NC(=O)c2ccccc21`, for which the Potency entry is “inactive”.

On to `O=C(O)CS`, for which the Potency result was “inactive”.

Turning to `O=S(=O)(O)c1ccc2cc(O)ccc2c1`, the Potency result was “inactive”.

As for `CCOc1ccc(NC(=O)CC(C)O)cc1` (configuration not stated), the Potency entry is “inactive”.

`CC(=O)Nc1nnc(S(N)(=O)=O)s1`: the Potency entry is “inactive”.

Consider `COc1ccc2[nH]cc(CCNC(C)=O)c2c1`, for which the Potency entry was “inactive”.

Turning to `O=c1ccc2ccccc2o1`, the Potency entry was “inactive”.

Consider `Cc1cc(=O)[nH]c(=S)[nH]1`, for which the Potency entry was “inactive”.

On to `O=C(O)c1cccnc1`, for which the Potency result is “inactive”.

The next experiment is described as follows: qHTS RealTime-Glo MT Cell Viability Assay in HEK293 cells - 0 hour (AID 1224880). Further: nearly all actives have a fitted effect of over 45% in size. On activity change, negative = cytotoxicity: top concentration of the series differs between compounds. Particulars: RealTime-Glo luminescence; series mostly up to 76.8 µM; activity change, negative = cytotoxicity: at the top concentration. In short, it runs like this: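 qHTS format; HEK293 cells with NanoLuc/prosubstrate reagent, 37 C/5% CO2 for 5 h pre-dosing; compounds 23 nL in DMSO; luminescence at each time point reflects viable cells.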
(In general: qHTS replaces the single test concentration by a dilution series.)
For the compound `N=C(N)c1ccc(OCCCCCOc2ccc(C(=N)N)cc2)cc1`, the Potency result is “inactive”.

`Nc1ccc(S(=O)(=O)Nc2nccs2)cc1`: the Potency result was “inactive”.

As to `Cc1ccc(S(=O)(=O)NC(=O)NN2CCCCCC2)cc1`, the Potency result was “inactive”.

For `Cc1noc(NS(=O)(=O)c2ccc(N)cc2)c1C`, the Potency entry is “inactive”.

With `O=c1cc[nH]c(=S)[nH]1`, the Potency result was “inactive”.

Turning to `Cc1ccccc1C(OCCN(C)C)c1ccccc1` (configuration not stated), the Potency result is “inactive”.

As for `CC(C)(Oc1ccc(C2CC2(Cl)Cl)cc1)C(=O)O` (configuration not stated), the Potency result is “inactive”.

`CCCNC(=O)NS(=O)(=O)c1ccc(Cl)cc1`: the Potency entry is “inactive”.

Consider `O=S(=O)(O)NC1CCCCC1`, for which the Potency result was “inactive”.

For the compound `CCCCC1C(=O)N(c2ccccc2)N(c2ccccc2)C1=O`, the “activity change, negative = cytotoxicity” value was -29.8% (inactive).

Consider `Cc1cc(=O)n(-c2ccccc2)n1C`, for which the Potency result was “inactive”.

As to `O=C(O)c1cc(N=Nc2ccc(S(=O)(=O)Nc3ccccn3)cc2)ccc1O`, the Potency is 12.3 µM (active) and 19.5 µM (active) and 16.9 µM (active).

As for `C[C@]12C=CC(=O)C=C1CC[C@@H]1[C@@H]2[C@@H](O)C[C@@]2(C)[C@H]1CC[C@]2(O)C(=O)CO`, the Potency result is “inactive”.

`CC(C)[C@@H]1CC[C@@H](C)C[C@H]1O`: the Potency entry was “inactive”.

With `OCCc1ccccc1`, the Potency result is “inactive”.

With `O=C(C1CCCCC1)N1CC(=O)N2CCc3ccccc3C2C1` (configuration not stated), the Potency entry is “inactive”.

Turning to `O=C1NC(=O)c2ccccc21`, the Potency result was “inactive”.

As for `O=C(O)CS`, the Potency result was “inactive”.

For the compound `CCCC(CCC)C(=O)O`, the Potency entry is “inactive”.

As for `Cn1cc[nH]c1=S`, the Potency result is “inactive”.

Consider `Cc1cn([C@H]2C[C@H](N=[N+]=[N-])[C@@H](CO)O2)c(=O)[nH]c1=O`, for which the Potency entry is “inactive”.

Consider `Nc1ccc(S(=O)(=O)c2ccc(N)cc2)cc1`, for which the Potency entry is “inactive”.

`O=S(=O)(O)c1ccc2cc(O)ccc2c1`: the Potency entry is “inactive”.

On to `CCOc1ccc(NC(=O)CC(C)O)cc1` (configuration not stated), for which the Potency entry is “inactive”.

For `C/C=C/c1ccc(OC)cc1`, the Potency entry is “inactive”.

As to `O=C1CN(/N=C/c2ccc([N+](=O)[O-])o2)C(=O)N1`, the Potency entry was “inactive”.

On to `CC(=O)Nc1nnc(S(N)(=O)=O)s1`, for which the Potency result was “inactive”.

As to `Cn1c(=O)c2[nH]cnc2n(C)c1=O`, the Potency entry is “inactive”.

For the compound `CC(O)C(=O)O` (configuration not stated), the Potency entry is “inactive”.

In the case of `Cc1ccc(O)cc1`, the Potency result is “inactive”.

As for `COc1ccc2[nH]cc(CCNC(C)=O)c2c1`, the Potency result is “inactive”.

Take `NC(=O)NC1NC(=O)NC1=O` (configuration not stated): the Potency result was “inactive”.

Consider `NC(=O)c1ccccc1O`, for which the Potency result was “inactive”.

`O=c1ccc2ccccc2o1`: the Potency result is “inactive”.

Turning to `Cc1cc(=O)[nH]c(=S)[nH]1`, the Potency result was “inactive”.

Take `CC(=O)OCC(COC(C)=O)OC(C)=O`: the Potency entry was “inactive”.

On to `O=C(O)c1cccnc1`, for which the Potency entry was “inactive”.
